In all, about 2,100 compounds went through this assay and about 1,100 (52%) were called active. Roughly 27% stayed inconclusive and do not appear here. The call rests on the fitted dose curve; in most records, active means well fitted inhibition curve with a large enough effect; inconclusive means small, poorly fitted or top-dose-only effect; inactive means no such curve, though single readings can be large or run the other way. So high a share suggests a set chosen from earlier hits. Some of the results follow.
Molecular target: DNA dC->dU-editing enzyme APOBEC-3G (Homo sapiens) (UniProt Q9HC16)
Sequence (Q9HC16 whole entry, looked up): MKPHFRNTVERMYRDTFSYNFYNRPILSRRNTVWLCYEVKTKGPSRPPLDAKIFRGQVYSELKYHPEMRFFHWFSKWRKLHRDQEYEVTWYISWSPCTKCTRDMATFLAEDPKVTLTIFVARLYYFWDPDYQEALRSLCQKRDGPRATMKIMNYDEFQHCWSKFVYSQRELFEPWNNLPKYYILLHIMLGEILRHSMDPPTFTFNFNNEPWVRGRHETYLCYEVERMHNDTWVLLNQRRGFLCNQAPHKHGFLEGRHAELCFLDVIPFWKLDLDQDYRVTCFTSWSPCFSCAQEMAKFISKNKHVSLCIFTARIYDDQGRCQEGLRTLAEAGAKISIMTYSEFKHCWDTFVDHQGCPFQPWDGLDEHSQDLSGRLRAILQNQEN
Assay: qHTS for inhibitors of Vif-A3G interactions: Cherry picks counterscreen;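 further: hits raise yellow fluorescence by blocking Vif-driven A3G-eYFP degradation; nearly all actives have a fitted effect of over 70% in size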;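 on max response: max response given as percent of control signal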
Details: HeLa A3G-eYFP + Vif (tagged APOBEC3G with the HIV-1 protein that degrades it), eYFP fluorescence, 24 h
Excerpt: The recent discovery and characterization of host restriction factors, which provide a potent defense to invading retroviruses, has provided new targets for antiviral drug development. APOBEC3G (A3G) and APOBEC3F (A3F) are potent cytidine deaminases that block HIV-1 replication; HIV-1 expresses the Vif protein, which counteracts A3G and A3F by binding to them and inducing their proteasomal degradation. The Vif-A3G and Vif-A3F interactions provide two potential targets for development of small molecules which can interfere with the ability of Vif to degrade A3G or A3F. […] To identify inhibitors that can interfere with Vif mediated degradation of A3G and A3F, we have developed Hela cell lines that stably express A3G or A3F tagged with eYFP at the C-terminal end (A3G-eYFP or A3F-eYFP, respectively) and Vif. In the absence of an inhibitor, Vif induces degradation of A3G-eYFP and A3F-eYFP, and the cells are not fluorescent. In the presence of an inhibitor, it is expected that Vif will be unable to degrade A3G-eYFP and/or A3F-eYFP, resulting in an increase in yellow fluorescence. In this counterscreen assay, Vif A3G was screened against the cherry picks ordered from the MLSMR. NIH Chemical Genomics Center [NCGC] NIH Molecular Libraries Probe Centers Network [MLPCN] MLPCN Grant: MH093245 Assay Submitter (PI): Vinay Pathak, National Cancer Institute
A3G-Vif cells were harvested from T225 flask and resuspended in phenol free OPTI-MEM medium with 5% FBS. Then 5 uL of 140,000 cells/mL resuspended cells was dispensed into each well of low base Aurora COC 1,536-well plates (black walled, clear bottom) using a Multidrop Combi dispenser. After overnight culture at 37 deg C with 5% CO2, a total of 23 nL of compounds at 5 selected concentrations from the NPC or positive control (2 mM stock of MG132) in DMSO was transferred to each well of the assay plate using a pintool (Kalypsys, San Diego, CA), and the plates were further incubated at 37 deg C with 5% CO2 for 24 hours. After that, the plates were measured on Acumen Explorer (TTP Lab Tech). The fluorescence was detected by 488 nm/Ex and […].
Potency means the concentration at half of the fitted maximal effect.

| Compound | Potency | max response |
| --- | --- | --- |
| N#CC1=C(N)Oc2cc(N)ccc2C1C1CC=CCC1 (centres undefined) | 5.59 µM (active) |  |
| CCOC(=O)CSc1nc2c(c(=O)[nH]1)C(C)(CC)Cc1ccccc1-2 (centres undefined) | 8.2 µM (active) |  |
| Cc1ccc2nsnc2c1NC(=O)c1ccc(-c2cc(Cl)ccc2Cl)o1 | 14 µM (active) |  |
| CCOC(=O)c1sc(NC(=S)NC(=O)c2ccco2)nc1C |  | -15.3% (inactive) |
| Cc1cccc(N=C2NC(=O)/C(=C/c3cccn3C)S2)c1 |  | -23.6% (inactive) |
| COc1ccc(NC(=O)C2(C)Cc3c(-c4cccc(C(N)=O)c4)ccnc3O2)cn1 (centres undefined) | 7.9 µM (active) |  |
| COCCCN(C(C)=O)c1nc(-c2ccc(OC)cc2)cs1 | 14 µM (active) |  |
| COc1cc(NC(=O)C2=C(N3CCOCC3)/C(=C\c3ccc(N(C)C)cc3)CCC2)cc(OC)c1OC | 3.53 µM (active) |  |
| Cc1nnc(NC(=O)c2sc3nc(-c4cccs4)cc(C(F)(F)F)c3c2N)s1 | 2.59 µM (active) |  |
| CC(O)CN(CC(C)O)c1ccc2c(c1)Cc1cc([N+](=O)[O-])ccc1-2 (centres undefined) | 0.58 µM (active) |  |
| O=C(NNc1ncc(C(F)(F)F)cc1Cl)c1c(Cl)cccc1Cl | 14 µM (active) |  |
| CCN(CC)c1ccc2cc(-c3nc(-c4ccccc4)no3)c(=O)oc2c1 | 2.06 µM (active) |  |
| CCn1c(=O)c2cc(C(=O)NCCCOC)sc2c2ccccc21 | 7.04 µM (active) |  |
| Cc1ccc(Cc2c(C3CCCCC3)nc3ccc(C)cn23)cc1 |  | 27.2% (inactive) |
| CN(C)c1ccc(/C=C(\C#N)c2nc3ccccc3c(=O)[nH]2)cc1 | 0.411 µM (active) |  |
| O=[N+]([O-])c1ccc(N=Nc2ccc(O)c3ccccc23)cc1 | 11.2 µM (active) |  |
| Cn1cccc1/C=C1\SC(=Nc2cccc(O)c2)NC1=O | 11.2 µM (active) |  |
| Cc1ccnc(NC(=O)Nc2ccc3c(c2)N(C)C(=O)CS3)c1 | 2.59 µM (active) |  |
| Cn1c(N)c(-c2ccccc2)c2ccc([N+](=O)[O-])cc2c1=O | 5.59 µM (active) |  |
| CC(C)(C)c1ccc(C(=O)C[n+]2cccc3cc(Cl)ccc32)cc1 | 18.4 µM (active) |  |

| Compound | Potency | max response |
| --- | --- | --- |
| COc1cc(-c2noc(C)c2/C=C/c2ccc(OC(C)=O)cc2)cc(OC)c1OC | 0.627 µM (active) |  |
| CCN(CCCN(C)C)c1ccc(/C=C/c2ccnc3ccccc23)cc1 | 18.4 µM (active) |  |
| CCN(CC)c1ccc(/C=C/C2=C3C=CC=CC3NC=C2)cc1 (centres undefined) | 20.6 µM (active) |  |
| COc1ccc(-c2ccc3c(c2)S(=O)(=O)c2cccc(C(=O)NCCOc4ccccc4)c2C3=O)cc1OC | 14 µM (active) |  |
| CC1(C(=O)NCc2ccco2)Cc2c(-c3cccc(C(N)=O)c3)ccnc2O1 (centres undefined) | 7.04 µM (active) |  |
| COc1ccc(-c2cnc3c(NC=O)cc(-c4ccccc4)cn23)cc1OC | 3.14 µM (active) |  |
| COc1ccc(C(=O)Nc2sc3c(c2C#N)CCN(C(C)=O)C3)cc1 | 12.5 µM (active) |  |
| CN1C2=CC=CC=CC2=[N+](C)C12C([N+](=O)[O-])=CC(=[N+]([O-])[O-])C=C2[N+](=O)[O-] (centres undefined) |  | -21% (inactive) |
| COC(=O)c1c(-c2ccccc2Cl)noc1/C=C/N(C)C |  | 16.3% (inactive) |
| S=c1[nH]cnc2sc(-c3ccccc3)cc12 |  | 1.89% (inactive) |
| C(=C\c1c[nH]c2ccccc12)/c1nccc2ccccc12 | 10.3 µM (active) |  |
| O=C(NCc1cccc(C(F)(F)F)c1)c1cccc2c1C(=O)c1ccc(N3CCC(Cc4ccccc4)CC3)cc1S2(=O)=O | 23.1 µM (active) |  |
| Cc1ccc2nc(/C(C#N)=C/c3ccc(-c4ccc(F)cc4F)o3)[nH]c2c1 | 1.64 µM (active) |  |
| C=C1C(=O)O[C@@H]2[C@H]1[C@@H](OC(=O)/C(C)=C/C)C/C(C)=C\C(=O)/C=C(\C)[C@@H]2O | 15.8 µM (active) |  |
| CCOc1ccc(C(=O)C(CCC(CN(C)C)C(=O)c2ccc(OCC)cc2)CN(C)C)cc1 (centres undefined) |  | -24.5% (inactive) |
| CC(=O)c1cc(NC(=O)c2ccc(Cl)cc2)c(=O)oc1/C=C/N(C)C | 7.04 µM (active) |  |
| CN(C)c1ccccc1-c1cc(NC=O)c2ncc(-c3cccc(C(F)(F)F)c3)n2c1 | 12.5 µM (active) |  |
| N=C1S/C(=C\c2ccc(-c3cccc(Cl)c3)o2)C(=O)N1c1nccs1 | 16.4 µM (active) |  |
| O=C(c1cc(-c2ccncc2)nc2ccccc12)N1CCN(c2ccccn2)CC1 | 9.94 µM (active) |  |
| Cn1c(=O)c2cc(NC(=O)NCc3ccc(F)cc3)ccc2n1C/C=C/c1ccccc1 | 5.59 µM (active) |  |

| Compound | Potency | max response |
| --- | --- | --- |
| Cc1ccc(N=C2NC(=O)/C(=C/c3cn(C)c4ccccc34)S2)cc1C | 17.7 µM (active) |  |
| Cc1ccc2nc3c(cc(S(=O)(=O)c4ccccc4)c(=N)n3Cc3ccco3)c(=O)n2c1 |  | 17.8% (inactive) |
| Cc1ccc(-c2cc(C(=O)N/N=C/c3c[nH]c4ccccc34)[nH]n2)cc1 | 4.98 µM (active) |  |
| CCOC(=O)c1[nH]c(C)c(C(=O)Nc2cc(OC)ccc2OC)c1C | 3.53 µM (active) |  |
| CC(=O)n1cc(/C=N/NC(=O)c2sc(C)nc2C)c2ccccc21 | 17.7 µM (active) |  |
| Cc1ccccc1NC(=O)c1ccc2c(c1)c(C)c(C)n2Cc1ccccc1 | 2.91 µM (active) |  |
| N#CCSc1ccccc1NC(=O)CN1C(=O)C2CC=CCC2C1=O (centres undefined) | 11.2 µM (active) |  |
| CCOC(=O)c1[nH]c(C)c(C(=O)Nc2ccccc2F)c1C | 3.53 µM (active) |  |
| Cc1ccc(-c2cn3nc(-c4ccccc4)c(-c4ccccc4)nc3n2)cc1 | 16.4 µM (active) |  |
| CCCCCCNc1ccc(/C=C/c2ccnc3ccccc23)cc1 | 18.4 µM (active) |  |
| COC(=O)c1ccccc1NC(=O)C1CC(=O)N(c2ccc(OC)cc2)C1 (centres undefined) |  | -25.1% (inactive) |
| O=C(NNC1=Nc2cccc3cccc1c23)c1ccc(Br)cc1 | 23.1 µM (active) |  |
| COc1ccc(S(=O)(=O)NCc2ccccn2)cc1NC(=O)c1ccc(C)cc1 | 11.2 µM (active) |  |
| Cn1cccc1/C=C1\SC(=Nc2ccccc2)NC1=O | 2.5 µM (active) |  |
| COc1cc(C(=O)Nc2ccc(C)cc2)c2ccccc2n1 | 2.5 µM (active) |  |
| N#CC1=C2SCC(O)(c3ccccc3)N2C(=O)CC1c1ccccc1 (centres undefined) | 5.59 µM (active) |  |
| CCCC(=O)NC1=C(Cl)C(=O)c2ccccc2C1=O |  | 62.1% (inactive) |
| CCCOc1ccc2cc(C(=O)NCc3ccccc3)c(=O)oc2c1 |  | -5.24% (inactive) |
| CC1CCCCC1NC(=O)/C(C#N)=C/C=C/c1ccccc1[N+](=O)[O-] (centres undefined) | 14 µM (active) |  |

Source: PubChem BioAssay AID651813 (National Center for Advancing Translational Sciences (NCATS), 2012)
